Target: AgAbp1
Experiment: SPOT peptide array binding signal intensity (averaged, normalized) (arbitrary units (background-subtracted, floor 0; scale differs between SH3 domains)); higher = stronger binding of the SH3 domain to the peptide
In short: (§1)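 GST-SH3 fusions from four yeast species, purified on glutathione Sepharose, were incubated at 10 μg/ml overnight at 4°C on membranes of synthetic 15-mer peptides in which cysteines were replaced with serines. Binding signal is the normalized, background-subtracted spot intensity averaged over replicates, in domain-specific arbitrary units.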

Binder	SPOT peptide array binding signal intensity
ANNQGPPNLPARDKS	4.5

Target: AgBbc1
Experiment: as above
In short: as §1

Binder	SPOT peptide array binding signal intensity
ANNQGPPNLPARDKS	0.25

Target: AgBem1-D1
Experiment: as above
In short: as §1

Binder	SPOT peptide array binding signal intensity
ANNQGPPNLPARDKS	3.5

Target: AgBzz1-D1
Experiment: as above
In short: as §1

Binder	SPOT peptide array binding signal intensity
ANNQGPPNLPARDKS	9.5

Target: AgBzz1-D2
Experiment: as above
In short: as §1

Binder	SPOT peptide array binding signal intensity
ANNQGPPNLPARDKS	4

Target: AgCyk3
Experiment: as above
In short: as §1

Binder	SPOT peptide array binding signal intensity
ANNQGPPNLPARDKS	≤ 0

Target: AgFus1
Experiment: as above
In short: as §1

Binder	SPOT peptide array binding signal intensity
ANNQGPPNLPARDKS	≤ 0

Target: AgHof1
Experiment: as above
In short: as §1

Binder	SPOT peptide array binding signal intensity
ANNQGPPNLPARDKS	1

Target: AgHse1
Experiment: as above
In short: as §1

Binder	SPOT peptide array binding signal intensity
ANNQGPPNLPARDKS	≤ 0

Target: AgLsb1
Experiment: as above
In short: as §1

Binder	SPOT peptide array binding signal intensity
ANNQGPPNLPARDKS	144

Target: AgLsb4
Experiment: as above
In short: as §1

Binder	SPOT peptide array binding signal intensity
ANNQGPPNLPARDKS	4990

Target: AgMyo5
Experiment: as above
In short: as §1

Binder	SPOT peptide array binding signal intensity
ANNQGPPNLPARDKS	≤ 0

Target: AgNbp2
Experiment: as above
In short: as §1

Binder	SPOT peptide array binding signal intensity
ANNQGPPNLPARDKS	≤ 0

Target: AgRvs167
Experiment: as above
In short: as §1

Binder	SPOT peptide array binding signal intensity
ANNQGPPNLPARDKS	274

Target: AgSho1
Experiment: as above
In short: as §1

Binder	SPOT peptide array binding signal intensity
ANNQGPPNLPARDKS	≤ 0

Target: AgSla1-D1-D2
Experiment: as above
In short: as §1

Binder	SPOT peptide array binding signal intensity
ANNQGPPNLPARDKS	≤ 0

Target: AgSla1-D3
Experiment: as above
In short: as §1

Binder	SPOT peptide array binding signal intensity
ANNQGPPNLPARDKS	0.75

Target: CaAbp1-D1
Experiment: as above
In short: as §1

Binder	SPOT peptide array binding signal intensity
ANNQGPPNLPARDKS	8

Target: CaAbp1-D2
Experiment: as above
In short: as §1

Binder	SPOT peptide array binding signal intensity
ANNQGPPNLPARDKS	18.5

Target: CaBbc1
Experiment: as above
In short: as §1

Binder	SPOT peptide array binding signal intensity
ANNQGPPNLPARDKS	20.5

Target: CaBem1-D1
Experiment: as above
In short: as §1

Binder	SPOT peptide array binding signal intensity
ANNQGPPNLPARDKS	≤ 0

Target: CaBzz1-D1
Experiment: as above
In short: as §1

Binder	SPOT peptide array binding signal intensity
ANNQGPPNLPARDKS	6.5

Target: CaBzz1-D2
Experiment: as above
In short: as §1

Binder	SPOT peptide array binding signal intensity
ANNQGPPNLPARDKS	4.5

Target: CaCyk3
Experiment: as above
In short: as §1

Binder	SPOT peptide array binding signal intensity
ANNQGPPNLPARDKS	≤ 0

Target: CaFus1
Experiment: as above
In short: as §1

Binder	SPOT peptide array binding signal intensity
ANNQGPPNLPARDKS	≤ 0

Target: CaHof1
Experiment: as above
In short: as §1

Binder	SPOT peptide array binding signal intensity
ANNQGPPNLPARDKS	≤ 0

Target: CaHse1
Experiment: as above
In short: as §1

Binder	SPOT peptide array binding signal intensity
ANNQGPPNLPARDKS	38.8

Target: CaLsb1
Experiment: as above
In short: as §1

Binder	SPOT peptide array binding signal intensity
ANNQGPPNLPARDKS	≤ 0

Target: CaLsb4
Experiment: as above
In short: as §1

Binder	SPOT peptide array binding signal intensity
ANNQGPPNLPARDKS	5930

Target: CaMyo5
Experiment: as above
In short: as §1

Binder	SPOT peptide array binding signal intensity
ANNQGPPNLPARDKS	0.5

Target: CaNbp2
Experiment: as above
In short: as §1

Binder	SPOT peptide array binding signal intensity
ANNQGPPNLPARDKS	≤ 0

Target: CaRvs167
Experiment: as above
In short: as §1

Binder	SPOT peptide array binding signal intensity
ANNQGPPNLPARDKS	2230

Target: CaRvs167-3
Experiment: as above
In short: as §1

Binder	SPOT peptide array binding signal intensity
ANNQGPPNLPARDKS	3

Target: CaSho1
Experiment: as above
In short: as §1

Binder	SPOT peptide array binding signal intensity
ANNQGPPNLPARDKS	≤ 0

Target: CaSla1-D1-D2
Experiment: as above
In short: as §1

Binder	SPOT peptide array binding signal intensity
ANNQGPPNLPARDKS	≤ 0

Target: CaSla1-D3
Experiment: as above
In short: as §1

Binder	SPOT peptide array binding signal intensity
ANNQGPPNLPARDKS	≤ 0

Target: ScAbp1
Experiment: as above
In short: as §1

Binder	SPOT peptide array binding signal intensity
ANNQGPPNLPARDKS	7

Target: ScBbc1
Experiment: as above
In short: as §1

Binder	SPOT peptide array binding signal intensity
ANNQGPPNLPARDKS	2

Target: ScBem1-D1
Experiment: as above
In short: as §1

Binder	SPOT peptide array binding signal intensity
ANNQGPPNLPARDKS	≤ 0

Target: ScBzz1-D1
Experiment: as above
In short: as §1

Binder	SPOT peptide array binding signal intensity
ANNQGPPNLPARDKS	5

Target: ScBzz1-D2
Experiment: as above
In short: as §1

Binder	SPOT peptide array binding signal intensity
ANNQGPPNLPARDKS	1

Target: ScCyk3
Experiment: as above
In short: as §1

Binder	SPOT peptide array binding signal intensity
ANNQGPPNLPARDKS	≤ 0

Target: ScFus1
Experiment: as above
In short: as §1

Binder	SPOT peptide array binding signal intensity
ANNQGPPNLPARDKS	2

Target: ScHof1
Experiment: as above
In short: as §1

Binder	SPOT peptide array binding signal intensity
ANNQGPPNLPARDKS	2

Target: ScHse1
Experiment: as above
In short: as §1

Binder	SPOT peptide array binding signal intensity
ANNQGPPNLPARDKS	42.5

Target: ScLsb1
Experiment: as above
In short: as §1

Binder	SPOT peptide array binding signal intensity
ANNQGPPNLPARDKS	645

Target: ScLsb2
Experiment: as above
In short: as §1

Binder	SPOT peptide array binding signal intensity
ANNQGPPNLPARDKS	5

Target: ScLsb3
Experiment: as above
In short: as §1

Binder	SPOT peptide array binding signal intensity
ANNQGPPNLPARDKS	7290

Target: ScLsb4
Experiment: as above
In short: as §1

Binder	SPOT peptide array binding signal intensity
ANNQGPPNLPARDKS	4380

Target: ScMyo3
Experiment: as above
In short: as §1

Binder	SPOT peptide array binding signal intensity
ANNQGPPNLPARDKS	≤ 0

Target: ScMyo5
Experiment: as above
In short: as §1

Binder	SPOT peptide array binding signal intensity
ANNQGPPNLPARDKS	≤ 0

Target: ScNbp2
Experiment: as above
In short: as §1

Binder	SPOT peptide array binding signal intensity
ANNQGPPNLPARDKS	≤ 0

Target: ScPex13
Experiment: as above
In short: as §1

Binder	SPOT peptide array binding signal intensity
ANNQGPPNLPARDKS	472

Target: ScRvs167
Experiment: as above
In short: as §1

Binder	SPOT peptide array binding signal intensity
ANNQGPPNLPARDKS	2820

Target: ScSho1
Experiment: as above
In short: as §1

Binder	SPOT peptide array binding signal intensity
ANNQGPPNLPARDKS	≤ 0

Target: ScSla1-D1-D2
Experiment: as above
In short: as §1

Binder	SPOT peptide array binding signal intensity
ANNQGPPNLPARDKS	≤ 0

Target: ScSla1-D3
Experiment: as above
In short: as §1

Binder	SPOT peptide array binding signal intensity
ANNQGPPNLPARDKS	0.75

Target: SpAbp1-D1
Experiment: as above
In short: as §1

Binder	SPOT peptide array binding signal intensity
ANNQGPPNLPARDKS	≤ 0

Target: SpBbc1
Experiment: as above
In short: as §1

Binder	SPOT peptide array binding signal intensity
ANNQGPPNLPARDKS	≤ 0

Target: SpBzz1-D1
Experiment: as above
In short: as §1

Binder	SPOT peptide array binding signal intensity
ANNQGPPNLPARDKS	6

Target: SpBzz1-D2
Experiment: as above
In short: as §1

Binder	SPOT peptide array binding signal intensity
ANNQGPPNLPARDKS	≤ 0

Target: SpCyk3
Experiment: as above
In short: as §1

Binder	SPOT peptide array binding signal intensity
ANNQGPPNLPARDKS	≤ 0

Target: SpHof1
Experiment: as above
In short: as §1

Binder	SPOT peptide array binding signal intensity
ANNQGPPNLPARDKS	0.5

Target: SpHof1-2
Experiment: as above
In short: as §1

Binder	SPOT peptide array binding signal intensity
ANNQGPPNLPARDKS	5.5

Target: SpHof1-3
Experiment: as above
In short: as §1

Binder	SPOT peptide array binding signal intensity
ANNQGPPNLPARDKS	6.75

Target: SpHse1
Experiment: as above
In short: as §1

Binder	SPOT peptide array binding signal intensity
ANNQGPPNLPARDKS	≤ 0

Target: SpLsb1
Experiment: as above
In short: as §1

Binder	SPOT peptide array binding signal intensity
ANNQGPPNLPARDKS	91

Target: SpLsb4
Experiment: as above
In short: as §1

Binder	SPOT peptide array binding signal intensity
ANNQGPPNLPARDKS	6520

Target: SpMyo1
Experiment: as above
In short: as §1

Binder	SPOT peptide array binding signal intensity
ANNQGPPNLPARDKS	≤ 0

Target: SpNbp2
Experiment: as above
In short: as §1

Binder	SPOT peptide array binding signal intensity
ANNQGPPNLPARDKS	≤ 0

Target: SpPex13
Experiment: as above
In short: as §1

Binder	SPOT peptide array binding signal intensity
ANNQGPPNLPARDKS	≤ 0

Target: SpRvs167
Experiment: as above
In short: as §1

Binder	SPOT peptide array binding signal intensity
ANNQGPPNLPARDKS	3210

Target: SpSla1-D1-D2
Experiment: as above
In short: as §1

Binder	SPOT peptide array binding signal intensity
ANNQGPPNLPARDKS	≤ 0

Target: SpSla1-D3
Experiment: as above
In short: as §1

Binder	SPOT peptide array binding signal intensity
ANNQGPPNLPARDKS	≤ 0

Source: the supplement of paper PMC4466140
